# Results from PubChem BioAssay AID493203 (National Center for Advancing Translational Sciences (NCATS), 2011).
# Inconclusive results are not listed. Values without a mark were called inactive. Activity calls are given as the source filed them. Calls follow the shape of the dose curve; as a rule, active = well fitted activation curve with a large enough effect; inconclusive = small, poorly fitted or top-dose-only effect; inactive = flat fitted curve, though single readings scatter.
# Experiment: qHTS Assay for NPC1 Promoter Activators: Initial hit validation from the primary screen;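 as to activity, positive = activation: reporter driven by the mutant form of the NPC1 promoter; % of control where 0% means no effect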
# Settings: Huh7 NPC1 promoter-luciferase reporter, luminescence, 24 h; series mostly up to 46.1 µM; activity, positive = activation: at the top concentration
# How it was run: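 Promoter activation measured as luciferase luminescence (Amplite reagent, 10 minutes ambient) after 24 hours' compound exposure at 37C. Cells: NPC1-luciferase Huh7, 1500 per well, reduced-serum OP-MEM I plus 10% FBS.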
# Potency is read from the fitted curve at half-maximal effect.
Compound,"activity, positive = activation",Potency
COc1ccc(OC)c(S(=O)(=O)N2CCN3CCCC3C2)c1 (centres undefined),-2.34%,–
O=C(Nc1nc2ccc(F)cc2s1)c1ccc(N2CCCC2=O)cc1,–,141 nM (active)
COc1ccc(-c2csc(Nc3ncccn3)n2)cc1C,–,250 nM (active)
O=C(N/N=C/c1ccc(-c2ccc(Br)cc2)o1)c1ccc2c(c1)OCO2,14.3%,–
O=C(COc1ccccc1F)Nc1ccc(-c2nc3ccccc3s2)cc1,–,250 nM (active)
Cc1nc(-c2ccc(S(=O)(=O)Oc3ccc(Cl)cc3Cl)s2)cs1,-17.2%,–
O=C(CCNC(=O)c1ccc(Br)o1)NCc1ccc(Cl)cc1,-0.949%,–
CC(Sc1ncnc2c1cnn2-c1ccccc1)C(=O)Nc1ccc(N2CCOCC2)cc1 (centres undefined),5.76%,–
NC(=O)C1(NC(=O)[C@@H]2CC3(CC(c4cccc(NC(=O)[C@@H]5CCC(=O)N5)c4)=NO3)CN2C(=O)c2ccccc2)CC1 (some centres undefined),3.18%,–
Cc1cccc(C)c1NC(=O)Nc1cccs1,-6.67%,–
O=CN1CCN(C(=O)c2ccccc2Cl)CC1,4.57%,–
COc1ccc(/C=C\C(=O)c2c(O)ccc3c(C)cc(=O)oc23)cc1OC,-33.2%,–
COc1ccc(-c2cc(C(=O)Nc3ccccc3F)on2)cc1,–,31500 nM (active)
Cc1ccc(C#N)c(SCC(=O)Nc2nccs2)n1,–,1120 nM (active)
Cc1c(C(O)CN2CCN(Cc3ccc4c(c3)OCO4)CC2)c2ccccc2n1C (centres undefined),-7.59%,–
COc1ccc(NC(=O)CN(C)C(=O)c2ccc(=O)[nH]c2)cc1,0.198%,–
CCC(=O)Nc1cc(-c2cc3ccccc3oc2=O)ccc1OC,–,1120 nM (active)

Compound,"activity, positive = activation",Potency
CCN(CC)S(=O)(=O)c1ccc(NCc2ccccn2)nc1,4.73%,–
COCCNC(=O)C1CCC(CNS(=O)(=O)c2ccc(F)cc2)CC1 (centres undefined),1.82%,–
COc1ccc(NC(=O)CCCN2C(=O)C(c3ccccc3)Oc3cccnc32)cc1OC (centres undefined),-7.4%,–
CCCCn1c(CCNC(=O)c2cccs2)nc2ccccc21,-12.1%,–
COCCNC(=O)CN1C(=O)NC(c2ccccc2)(c2ccccc2)C1=O,1.47%,–
Cc1ccc(C(=O)Nc2ccc(N3CCN(C)CC3)nc2)cc1,–,31500 nM (active)
NC(=O)C(=O)NN=C1C2CC3CC(C2)CC1C3,1.62%,–
COc1ccc(S(=O)(=O)N2CCCC(C(=O)NCc3ccncc3)C2)cc1Cl (centres undefined),5.51%,–
Cc1ccc(N(O)C(=O)NCCCCNC(=O)N(O)c2ccc(C)cc2)cc1,–,25000 nM (active)
O=C(/C=C/c1ccco1)NCC1OCCc2ccccc21 (centres undefined),2.53%,–
O=C(CCCN1C(=O)C(c2ccccc2)Oc2cccnc21)Nc1ccccc1Cl (centres undefined),-11.5%,–
COc1ccc(S(=O)(=O)NC(C(=O)NCCc2ccccn2)C(C)C)cc1 (centres undefined),-3.43%,–
CCOc1ccc(S(=O)(=O)NCc2ccccc2)cc1C(N)=O,-4.97%,–
Cn1c(CCN2CCN(c3ccccc3)CC2)nc2cc(NC(=O)c3ccco3)ccc21,7.93%,–
Cc1cc(C)cc(N(CC(=O)NC2CCCC2)C(=O)CNC(=O)c2ccco2)c1,5.42%,–
CCN(Cc1nc2cc(Cl)ccc2c(=O)[nH]1)C(=O)C1CC(=O)N(c2cccc3ccccc23)C1 (centres undefined),-2.69%,–
Cc1ccc2nc(Nc3ccc(Cl)cc3)c3nncn3c2c1,4.35%,–
